Assay results: PubChem BioAssay (EPA / NIEHS)
Records with an inconclusive call do not appear. Calls of active or inactive are those of the source. The calls were made as follows, unless noted: active = hit-call score of the fitted dose curve at least 0.9, where 1 is the maximum; inactive = score below 0.9.

What was measured:
[1] = target: Glucocorticoid receptor (Homo sapiens) (UniProt P04150); assay: ATG_GR_TRANS: Attagene TRANS-FACTORIAL HepG2 Assay for human Glucocorticoid Receptor (GR) (AID 2282978; active = hit-call score of the fitted dose curve at least 0.9, where 1 is the maximum;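 also: activators score as hits since higher reporter transcript over DMSO is fitted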); conditions: HepG2 Attagene TRANS GR reporter, mRNA transcription
Sequence of Glucocorticoid receptor (Homo sapiens) (P04150 whole entry, looked up): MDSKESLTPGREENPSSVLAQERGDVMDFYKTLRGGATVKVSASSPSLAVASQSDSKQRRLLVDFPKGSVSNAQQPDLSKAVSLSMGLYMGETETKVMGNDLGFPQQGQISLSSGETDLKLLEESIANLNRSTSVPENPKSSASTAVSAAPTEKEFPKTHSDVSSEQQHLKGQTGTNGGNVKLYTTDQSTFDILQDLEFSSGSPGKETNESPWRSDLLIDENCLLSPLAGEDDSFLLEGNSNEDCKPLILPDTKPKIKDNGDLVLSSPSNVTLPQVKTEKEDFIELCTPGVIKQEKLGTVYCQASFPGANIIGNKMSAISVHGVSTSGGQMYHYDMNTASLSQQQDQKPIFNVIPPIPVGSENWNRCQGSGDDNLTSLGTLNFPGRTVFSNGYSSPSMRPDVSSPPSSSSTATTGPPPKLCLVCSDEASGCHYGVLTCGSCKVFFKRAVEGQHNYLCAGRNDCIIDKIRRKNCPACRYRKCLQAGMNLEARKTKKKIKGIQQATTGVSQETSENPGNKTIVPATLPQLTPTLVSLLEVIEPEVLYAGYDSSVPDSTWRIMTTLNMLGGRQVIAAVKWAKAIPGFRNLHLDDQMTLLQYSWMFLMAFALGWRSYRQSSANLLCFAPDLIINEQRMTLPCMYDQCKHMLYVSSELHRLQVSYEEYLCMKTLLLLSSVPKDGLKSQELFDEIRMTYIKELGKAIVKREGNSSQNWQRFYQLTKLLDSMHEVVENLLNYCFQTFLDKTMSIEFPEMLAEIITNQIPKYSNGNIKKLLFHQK
In short: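 Multiplexed TRANS reporter system, HepG2; 24 h exposure; RNA → oligo(dT) RT → reporter-specific PCR → 6-FAM primer extension → HpaI cut → CE fluorescence. Gain-of-signal vs DMSO.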

[2] = target: Oxysterols receptor LXR-beta (Homo sapiens) (UniProt P55055); assay: ATG_LXRb_TRANS: Attagene TRANS-FACTORIAL HepG2 Assay for human Liver X Receptor beta (LXRb) (AID 2282981; active = hit-call score of the fitted dose curve at least 0.9, where 1 is the maximum); conditions: HepG2 Attagene TRANS GAL4-LXRb reporter, mRNA
Sequence of Oxysterols receptor LXR-beta (Homo sapiens) (P55055 whole entry, looked up, the tested form may be a part): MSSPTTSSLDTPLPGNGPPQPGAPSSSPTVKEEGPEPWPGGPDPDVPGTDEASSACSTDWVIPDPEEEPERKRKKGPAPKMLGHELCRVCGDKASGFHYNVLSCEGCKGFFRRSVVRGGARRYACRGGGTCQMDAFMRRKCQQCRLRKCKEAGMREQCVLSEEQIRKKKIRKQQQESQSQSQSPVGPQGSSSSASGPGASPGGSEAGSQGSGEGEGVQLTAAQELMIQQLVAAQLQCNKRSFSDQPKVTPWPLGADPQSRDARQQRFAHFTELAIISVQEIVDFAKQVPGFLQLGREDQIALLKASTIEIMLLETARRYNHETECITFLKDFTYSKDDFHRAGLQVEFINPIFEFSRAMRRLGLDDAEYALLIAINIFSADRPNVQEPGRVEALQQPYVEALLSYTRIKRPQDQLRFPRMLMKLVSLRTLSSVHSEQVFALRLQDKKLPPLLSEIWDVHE
In short: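 After 24 h chemical treatment of transfected HepG2 cells carrying exogenous NR-Gal4 chimeras, reporter mRNA was quantified by fluorescent RT-PCR and capillary electrophoresis; activity taken as increase over DMSO controls.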

[3] = target: Hepatocyte nuclear factor 4-alpha (Homo sapiens) (UniProt P41235); assay: ATG_HNF4a_TRANS: Attagene TRANS-FACTORIAL HepG2 Assay for human Hepatocyte Nuclear Factor 4 alpha (HNF4a) (AID 2282982; active = hit-call score of the fitted dose curve at least 0.9, where 1 is the maximum); conditions: HepG2 HNF4a transactivation reporter, mRNA readout
Sequence of Hepatocyte nuclear factor 4-alpha (Homo sapiens) (P41235 whole entry, looked up, the tested form may be a part): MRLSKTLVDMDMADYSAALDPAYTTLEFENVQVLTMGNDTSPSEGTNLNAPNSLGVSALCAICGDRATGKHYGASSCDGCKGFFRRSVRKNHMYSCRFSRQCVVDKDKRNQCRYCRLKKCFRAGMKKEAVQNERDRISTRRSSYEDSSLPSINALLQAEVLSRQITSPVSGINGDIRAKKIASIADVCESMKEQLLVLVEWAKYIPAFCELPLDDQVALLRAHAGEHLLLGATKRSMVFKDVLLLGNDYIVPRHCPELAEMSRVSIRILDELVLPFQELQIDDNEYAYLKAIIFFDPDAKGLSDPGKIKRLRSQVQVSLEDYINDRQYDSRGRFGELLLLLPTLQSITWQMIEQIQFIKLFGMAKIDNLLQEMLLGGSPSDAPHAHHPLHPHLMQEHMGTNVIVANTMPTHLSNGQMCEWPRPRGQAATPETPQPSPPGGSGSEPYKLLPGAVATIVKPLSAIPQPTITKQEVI
In short: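 Activity of an exogenous HNF4a–Gal4 fusion scored as induced GAL4-UAS reporter transcripts after 24 h chemical exposure of transfected human HepG2 cells. Read-out via RT-PCR with 6-FAM labelling and capillary electrophoresis; rise over DMSO baseline.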

[4] = ATG_M_32_TRANS: Attagene TRANS-FACTORIAL HepG2 Assay for M32 Transcription Factor (Internal Marker) (AID 2282984; active = hit-call score of the fitted dose curve at least 0.9, where 1 is the maximum;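 also: transcript level of a background control reporter unit measured by RT-PCR and capillary electrophoresis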); conditions: HepG2 Attagene TRANS M32 internal marker reporter
In short: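 Internal background reporter in transfected HepG2: after 24 h chemical exposure, RNA reverse-transcribed, reporter cDNA amplified, fluorescently labelled and HpaI-cut, then sized by capillary electrophoresis. Gain of signal fitted against DMSO control.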

[5] = target: Transcriptional activator Myb (Homo sapiens) (UniProt P10242); assay: ATG_Myb_CIS: Attagene CIS-FACTORIAL HepG2 Assay for human Myeloblastosis (Myb) Proto-Oncogene Transcription Factor (AID 2282986); conditions: HepG2 Attagene CIS-FACTORIAL Myb reporter transcription; actives raise or lower the signal
Sequence of Transcriptional activator Myb (Homo sapiens) (P10242 whole entry, looked up): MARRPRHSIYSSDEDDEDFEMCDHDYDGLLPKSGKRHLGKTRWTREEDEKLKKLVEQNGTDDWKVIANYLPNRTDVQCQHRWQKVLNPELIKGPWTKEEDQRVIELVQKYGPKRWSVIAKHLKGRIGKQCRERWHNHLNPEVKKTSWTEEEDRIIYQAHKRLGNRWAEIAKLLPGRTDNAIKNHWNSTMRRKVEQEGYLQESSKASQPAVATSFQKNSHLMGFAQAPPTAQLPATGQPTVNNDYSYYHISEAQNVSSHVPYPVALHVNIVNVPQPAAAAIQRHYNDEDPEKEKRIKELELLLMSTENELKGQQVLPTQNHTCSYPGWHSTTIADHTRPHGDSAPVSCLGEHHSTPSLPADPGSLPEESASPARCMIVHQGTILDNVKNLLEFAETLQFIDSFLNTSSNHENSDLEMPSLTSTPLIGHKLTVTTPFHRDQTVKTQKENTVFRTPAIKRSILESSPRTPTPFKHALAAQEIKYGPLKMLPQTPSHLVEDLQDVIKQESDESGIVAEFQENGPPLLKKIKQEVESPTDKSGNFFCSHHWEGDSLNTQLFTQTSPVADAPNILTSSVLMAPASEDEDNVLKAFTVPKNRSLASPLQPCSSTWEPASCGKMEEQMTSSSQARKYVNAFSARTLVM
In short: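 Endogenous transcription factor activity at a Myb-responsive cis element is reported in human liver HepG2 cells after 24 h chemical treatment. Reporter mRNA is detected by RT-PCR and capillary electrophoresis fluorescence, with DMSO as baseline.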

[6] = target: Nuclear respiratory factor 1 (Homo sapiens) (UniProt Q16656); assay: ATG_NRF1_CIS: Attagene CIS-FACTORIAL HepG2 Assay for human Nuclear Respiratory Factor 1 (NRF1) Orphan Gene (AID 2282987); conditions: HepG2 NRF1 cis-element reporter, Attagene multiplex; actives raise or lower the signal
Sequence of Nuclear respiratory factor 1 (Homo sapiens) (Q16656 whole entry, looked up): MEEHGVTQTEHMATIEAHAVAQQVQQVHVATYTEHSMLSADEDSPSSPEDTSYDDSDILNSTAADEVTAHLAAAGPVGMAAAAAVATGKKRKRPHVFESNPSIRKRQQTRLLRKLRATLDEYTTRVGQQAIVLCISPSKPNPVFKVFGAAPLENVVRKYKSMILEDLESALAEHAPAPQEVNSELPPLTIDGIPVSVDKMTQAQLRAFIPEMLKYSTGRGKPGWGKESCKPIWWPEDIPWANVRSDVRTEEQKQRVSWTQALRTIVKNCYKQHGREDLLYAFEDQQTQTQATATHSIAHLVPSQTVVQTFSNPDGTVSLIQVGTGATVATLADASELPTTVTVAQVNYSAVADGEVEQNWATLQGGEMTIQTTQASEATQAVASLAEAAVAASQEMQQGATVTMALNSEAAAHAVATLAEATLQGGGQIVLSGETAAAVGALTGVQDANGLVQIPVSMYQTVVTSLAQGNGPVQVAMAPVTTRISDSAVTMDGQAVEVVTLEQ
In short: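 Human hepatoma HepG2 cells carrying transfected promoter-regulated reporter units were incubated with test chemicals for 24 h. Reporter transcripts were measured by RT-PCR plus capillary electrophoresis, and endpoints derived by bidirectional fitting with DMSO as baseline.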

[7] = ATG_NFI_CIS: Attagene CIS-FACTORIAL HepG2 Assay for human Nuclear Factor I (NFI) (AID 2282989); conditions: HepG2 cis-regulatory reporter, NFI response element transcription; actives raise or lower the signal
In short: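 After transient transfection of HepG2 with cis-promoter reporter constructs and 24 h dosing, RNA is reverse-transcribed, amplified, 6-FAM end-labelled and HpaI-digested before capillary analysis. Bidirectional curve fitting against DMSO.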

[8] = target: Myc proto-oncogene protein (Homo sapiens) (UniProt P01106); assay: ATG_Myc_CIS: Attagene CIS-FACTORIAL HepG2 Assay for human Myelocytomatosis (Myc) Proto-Oncogene Transcription Factor (AID 2282990); conditions: HepG2, Attagene cis-reporter transcription factor activity; actives raise or lower the signal
Sequence of Myc proto-oncogene protein (Homo sapiens) (P01106 whole entry, looked up): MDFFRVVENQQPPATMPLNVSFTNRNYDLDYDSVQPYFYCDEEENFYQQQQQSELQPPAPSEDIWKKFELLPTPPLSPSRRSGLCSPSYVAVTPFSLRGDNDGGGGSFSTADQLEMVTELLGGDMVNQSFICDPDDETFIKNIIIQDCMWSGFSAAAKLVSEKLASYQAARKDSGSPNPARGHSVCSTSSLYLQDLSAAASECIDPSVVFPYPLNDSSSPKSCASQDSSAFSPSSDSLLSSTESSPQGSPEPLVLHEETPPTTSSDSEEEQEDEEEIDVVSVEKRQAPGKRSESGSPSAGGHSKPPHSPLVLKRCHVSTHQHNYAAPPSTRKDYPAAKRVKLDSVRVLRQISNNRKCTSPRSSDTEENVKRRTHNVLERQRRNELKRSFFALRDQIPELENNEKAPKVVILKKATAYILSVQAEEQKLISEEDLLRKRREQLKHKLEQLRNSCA
In short: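 Cells of the HepG2 human liver line bear multiple cis-driven reporter transcription units. Reporter mRNA after 24 h exposure is reverse-transcribed, amplified, labelled and resolved by capillary electrophoresis, with gain- or loss-of-signal fitting relative to DMSO.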

[9] = ATG_NF_kB_CIS: Attagene CIS-FACTORIAL HepG2 Assay for human Nuclear Factor Kappa B (NF-kB) (AID 2282991); conditions: HepG2 Attagene cis-factorial NF-kB reporter mRNA; actives raise or lower the signal
In short: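 Multiplexed cis-reporter assay in transiently transfected HepG2. 24 h treatment; RNA isolated, RT-PCR, labelled fragments resolved by CE. DMSO baseline.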

[10] = ATG_NRF2_ARE_CIS: Attagene CIS-FACTORIAL HepG2 Assay for human Nuclear Factor Erythroid 2 Related Factor 2 (NFR2) response to Antioxidant Response Elements (ARE) (AID 2282992); conditions: HepG2 Attagene ARE/NRF2 reporter, transcription factor activity; actives raise or lower the signal
In short: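 Endogenous transcription factor activity in human liver HepG2 cells is tracked via a cis-element-driven reporter within a multiplexed set. mRNA induction is read by RT-PCR and capillary electrophoresis after 24 h, with DMSO as baseline.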

[11] = ATG_Oct_MLP_CIS: Attagene CIS-FACTORIAL HepG2 Assay for human Octamer-Binding Transcription Factor (Oct) (AID 2282993); conditions: HepG2 Attagene cis-factorial Oct reporter, mRNA; actives raise or lower the signal
In short: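 Cells of the HepG2 line express promoter-controlled reporter sequences whose mRNA levels, after 24 h treatment, are measured by RT-PCR and capillary electrophoresis. Increases and decreases are scored relative to DMSO.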

[12] = target: Cellular tumor antigen p53 (Homo sapiens) (UniProt P04637); assay: ATG_p53_CIS: Attagene CIS-FACTORIAL HepG2 Assay for human p53 Transcription Factor (AID 2282994); conditions: HepG2 p53 cis-element reporter, Attagene mRNA; actives raise or lower the signal
Sequence of Cellular tumor antigen p53 (Homo sapiens) (P04637 whole entry, looked up, the tested form may be a part): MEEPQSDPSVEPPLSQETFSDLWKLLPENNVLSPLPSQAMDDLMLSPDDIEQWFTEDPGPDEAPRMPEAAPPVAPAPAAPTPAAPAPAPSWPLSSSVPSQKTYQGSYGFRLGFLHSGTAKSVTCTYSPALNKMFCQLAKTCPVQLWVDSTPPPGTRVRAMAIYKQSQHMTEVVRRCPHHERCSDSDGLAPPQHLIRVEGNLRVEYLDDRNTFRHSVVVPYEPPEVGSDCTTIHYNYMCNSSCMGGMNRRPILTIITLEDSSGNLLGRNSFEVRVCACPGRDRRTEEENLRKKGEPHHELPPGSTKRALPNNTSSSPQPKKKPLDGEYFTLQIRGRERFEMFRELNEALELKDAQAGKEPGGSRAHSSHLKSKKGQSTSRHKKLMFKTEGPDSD
In short: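 Steps: transfect HepG2 with multiplexed cis reporter constructs; dose chemicals 24 h; extract RNA, reverse-transcribe, PCR-amplify reporter sequences; FAM-label, HpaI-digest, resolve fragments by CE. Activity fitted both directions relative to DMSO.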

[13] = BSK_3C_TissueFactor: BioMAP Diversity Plus: 3C Assay for Tissue Factor Biomarker Activity (AID 2282997); conditions: BioMAP 3C HUVEC, tissue factor biomarker readout; actives raise or lower the signal
In short: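 In this endothelial system, HUVEC are treated for 24 h and Tissue Factor is assessed by ELISA, normalised to DMSO.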

[14] = BSK_3C_uPAR: BioMAP Diversity Plus: 3C Assay for Urokinase-type plasminogen activator receptor (uPAR) Biomarker Activity (AID 2282998); conditions: BioMAP 3C HUVEC, uPAR biomarker ELISA; actives raise or lower the signal
In short: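 Endothelial primary cells of human umbilical vein origin received test chemical; 24 h later uPAR was assayed by ELISA. Fitting was bidirectional, DMSO as negative control.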

[15] = BSK_4H_Eotaxin3: BioMAP Diversity Plus: 4H Assay for Eotaxin 3 Biomarker Activity (AID 2283000); conditions: primary human endothelial cells (HUVEC); actives raise or lower the signal
In short: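 ELISA quantitation of CCL26 (Eotaxin-3) protein from chemically dosed human vascular endothelial cells at 24 h; increases and decreases both scored relative to DMSO-treated baseline.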

[16] = ATG_M_06_TRANS: Attagene TRANS-FACTORIAL HepG2 Assay for M06 Transcription Factor (Internal Marker) (AID 2282983; active = hit-call score of the fitted dose curve at least 0.9, where 1 is the maximum;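 as to AC50: potency for rise in reporter mRNA above DMSO baseline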); conditions: HepG2 Attagene TRANS M06 internal marker reporter
In short: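 Multi-reporter-transfected HepG2, 24 h treatment; reporter transcripts quantified via RT-PCR, primer-extension labelling and CE. DMSO-normalized gain-of-signal fit.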

[17] = target: Nuclear receptor subfamily 4 group A member 2 (Homo sapiens) (UniProt P43354); assay: ATG_NURR1_TRANS: Attagene TRANS-FACTORIAL HepG2 Assay for human Nuclear Receptor Related Protein 1 (NURR1) (AID 2282985; active = hit-call score of the fitted dose curve at least 0.9, where 1 is the maximum); conditions: HepG2 Attagene TRANS reporter, mRNA readout
Sequence of Nuclear receptor subfamily 4 group A member 2 (Homo sapiens) (P43354 whole entry, looked up, the tested form may be a part): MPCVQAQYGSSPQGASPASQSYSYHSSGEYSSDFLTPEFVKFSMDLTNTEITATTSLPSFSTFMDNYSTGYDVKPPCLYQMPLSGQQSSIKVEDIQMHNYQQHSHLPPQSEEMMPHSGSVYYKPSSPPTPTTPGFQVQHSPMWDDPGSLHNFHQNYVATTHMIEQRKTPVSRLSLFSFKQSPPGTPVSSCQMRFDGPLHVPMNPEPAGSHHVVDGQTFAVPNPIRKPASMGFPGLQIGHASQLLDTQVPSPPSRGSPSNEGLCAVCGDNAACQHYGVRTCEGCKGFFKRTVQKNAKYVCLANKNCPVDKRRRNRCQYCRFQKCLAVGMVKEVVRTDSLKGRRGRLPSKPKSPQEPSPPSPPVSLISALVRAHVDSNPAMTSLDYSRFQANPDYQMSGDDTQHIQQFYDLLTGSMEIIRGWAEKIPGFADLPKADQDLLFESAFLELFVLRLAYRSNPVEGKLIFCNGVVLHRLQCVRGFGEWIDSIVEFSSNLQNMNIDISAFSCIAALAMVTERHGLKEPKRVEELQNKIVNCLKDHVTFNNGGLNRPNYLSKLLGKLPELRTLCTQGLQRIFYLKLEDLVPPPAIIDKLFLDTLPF
In short: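 Reporter transcript induction, measured by RT-PCR with fluorescent labelling, HpaI digestion and capillary electrophoresis, after 24 hr dosing of human HepG2 cells transiently expressing an exogenous NR-Gal4 fusion with GAL4-UAS-driven reporters; DMSO as baseline.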

[18] = target: Bile acid receptor (Homo sapiens) (UniProt Q96RI1); assay: ATG_FXR_TRANS: Attagene TRANS-FACTORIAL HepG2 Assay for Farnesoid X Receptor (FXR) (AID 2282979; active = hit-call score of the fitted dose curve at least 0.9, where 1 is the maximum;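 also: hits raise reporter mRNA above DMSO so AC50 marks FXR activation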); conditions: HepG2 Attagene TRANS FXR-GAL4 reporter transcription
In short: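 After 24 h chemical treatment of transfected HepG2 cells, GAL4-UAS reporter transcripts driven by an exogenous FXR-GAL4 fusion were measured by RT-PCR and capillary electrophoresis. Increases over DMSO were fitted.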

[19] = target: human Peroxisome Proliferator-activated Receptor alpha (PPARa), PPARA (gene 5465) (UniProt Q07869); assay: ATG_PPARa_TRANS: Attagene TRANS-FACTORIAL HepG2 Assay for human Peroxisome Proliferator-activated Receptor alpha (PPARa) (AID 2283001; active = hit-call score of the fitted dose curve at least 0.9, where 1 is the maximum;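 as to AC50: potency for gain of reporter signal over DMSO so agonist or activator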)
Sequence of human Peroxisome Proliferator-activated Receptor alpha (PPARa), PPARA (gene 5465) (Q07869 whole entry, looked up, the tested form may be a part): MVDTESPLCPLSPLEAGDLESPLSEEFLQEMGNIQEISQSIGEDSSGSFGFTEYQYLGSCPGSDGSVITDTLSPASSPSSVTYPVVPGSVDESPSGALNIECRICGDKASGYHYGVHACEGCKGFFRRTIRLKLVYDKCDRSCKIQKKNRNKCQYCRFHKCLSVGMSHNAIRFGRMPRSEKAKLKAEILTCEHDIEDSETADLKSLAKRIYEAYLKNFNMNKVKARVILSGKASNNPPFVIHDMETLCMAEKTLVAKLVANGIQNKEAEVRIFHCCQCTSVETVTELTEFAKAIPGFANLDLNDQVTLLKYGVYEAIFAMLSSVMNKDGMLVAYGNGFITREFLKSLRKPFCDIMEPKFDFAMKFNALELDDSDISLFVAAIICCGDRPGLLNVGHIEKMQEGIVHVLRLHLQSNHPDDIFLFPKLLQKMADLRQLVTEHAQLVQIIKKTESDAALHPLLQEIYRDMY
In short: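 Reporter transcripts quantified by RT-PCR plus capillary electrophoresis after 24 h treatment, fitted upward relative to DMSO. Cells: human HepG2 transiently carrying multiple GAL4-UAS reporter units driven by NR-Gal4 chimeras.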

[20] = BSK_3C_VCAM1: BioMAP Diversity Plus: 3C Assay for Vascular cell adhesion molecule 1 (VCAM1) Biomarker Activity (AID 2282999); conditions: BioMAP 3C HUVEC, VCAM1 ELISA, cytokine-stimulated; actives raise or lower the signal
In short: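 Activity fitted in both directions relative to DMSO, with ELISA measurement of the surface marker on primary HUVEC (3C) at 24 h post-treatment; parallel SRB staining (0.1% SRB, TCA-fixed, 560 nm) flagged overt cytotoxicity.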

Measured: AC50

COc1ccc(-n2nc(C(F)F)cc2-c2ccc(S(C)=O)cc2)cc1 (stereo not given)
inactive: [1] | [2] | [3] | [4] | [5] | [6] | [7] | [8] | [9] | [10] | [11] | [12] | [13] | [14] | [15]

COC(=O)CC(=O)OC
inactive: [1] | [3] | [16] | [17] | [5] | [6] | [7] | [8] | [10] | [11] | [13] | [14] | [15]

CC(C)c1cccc(C(C)C)c1N1C(=O)c2ccc(O)cc2C1=O
inactive: [1] | [2] | [4] | [17] | [5] | [9] | [13]
active: [18] 19.8 µM | [6] 152 µM | [7] 62.9 µM | [8] 164 µM | [10] 25.2 µM | [11] 76.2 µM | [14] 19 µM | [15] 30.8 µM

O=c1[nH]c2ccc(S(=O)CCN3CCC(Cc4ccc(F)cc4)CC3)cc2o1 (stereo not given)
inactive: [1] | [2] | [16] | [17] | [5] | [6] | [8] | [13] | [14] | [15] | [19]
active: [7] 100 µM | [9] 76.2 µM | [10] 39.4 µM | [11] 64.9 µM

CC(C)=CCCC(C)=CC=O
inactive: [1] | [3] | [16] | [4] | [5] | [6] | [7] | [8] | [11] | [13] | [14]
active: [17] 100 µM | [10] 62.4 µM | [19] 58.6 µM

Nc1nc2ncc(CNc3ccc(C(=O)N[C@@H](CCC(=O)O)C(=O)O)cc3)nc2c(=O)[nH]1
inactive: [1] | [2] | [5] | [6] | [7] | [8] | [9] | [10] | [11] | [12] | [13] | [14] | [20]

CCOC(=O)c1ccc(C2CCC(NC[C@H](O)COc3ccc(O)c(NS(C)(=O)=O)c3)CC2)cc1 (stereo not given in full)
active: [18] 33 µM | [16] 62.3 µM | [5] 55.5 µM | [8] 53.8 µM | [11] 49.2 µM | [14] 31.2 µM | [19] 54.8 µM
inactive: [1] | [4] | [6] | [7] | [10] | [13]

Cn1c(=O)cc(Oc2ccc(F)cc2F)c2cnc(NCC(C)(C)O)nc21
inactive: [1] | [18] | [2] | [3] | [16] | [4] | [5] | [8] | [10] | [11] | [14] | [20] | [15]
active: [6] 51.6 µM | [7] 9.46 µM | [12] 41.7 µM | [13] 1.4 µM
